This passage reports Potency, outcome and max activation results from PubChem BioAssay (Tox21).

Assay [1] is described as follows: qHTS assay to identify small molecule agonists of the estrogen receptor alpha (ER-alpha) signaling pathway in the presence of an antagonist - cell viability counter screen (AID 1259386).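 Also: series mostly up to about 92 µM; cells exposed to compounds for 22 h at 37 °C before the viability read; nearly all actives have a fitted effect of over 30% in size.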 The gist of the method:
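VM7Luc4E2 cells (endogenous full-length ER-alpha, 4×ERE-luciferase) were held 5 days in phenol red-free medium with 10% charcoal-stripped FBS, plated, then given 10.0nM ICI-182,780 and compounds at 15 concentrations for 22hr at 37C; viability read by CellTiter-Fluor fluorescence.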
In general terms: qHTS replaces the single test concentration by a dilution series.

Assay [2] has as its target Progesterone receptor (Homo sapiens) (UniProt P06401). Kind of assay: qHTS assay to identify small molecule antagonists of the progesterone receptor (PR) signaling pathway (AID 1346795; active = well fitted inhibition curve with a large enough effect in the signal ratio in the repeat runs, not every such curve was filed as active; the % refers to the signal ratio; also: potency is read from the fitted curve at half-maximal effect). The gist of the method:
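Fluorescence intensity measured 2 hr after adding beta-lactamase FRET substrate to PR-UAS-bla HEK293T cells that had been co-treated 16 hr with compound and 1 nM R5020 (final concentration) in 2% charcoal-stripped FBS.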

Assay [3] in a line: qHTS assay to identify small molecule antagonists of the TGF-beta/Smad signaling pathway - cell viability counter screen (AID 1346824). Also: nearly all actives have a fitted effect of over 50% in size. The gist of the method: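 Cytotoxicity counter-screen run in the same wells as the beta-lactamase Smad reporter read: CellTiter-Glo luminescence after 30 min at room temperature. HEK 293T SBE-bla cells had 5 hr compound exposure at 37 C with TGF-beta1 (0.25 ng/mL stock).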

The nature of assay [4]: qHTS assay to identify small molecule agonists of the TGF-beta/Smad signaling pathway - cell viability counter screen (AID 1346829). Also: top concentration of the series differs between compounds; nearly all actives have a fitted effect of over 45% in size. The procedure, abridged: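 Luminescence from CellTiter-Glo, read after a 30 min room-temperature incubation, gives cell viability of SBE-bla HEK 293T cells treated 5 hr with compounds at 37 C.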
Assay [5] can be described thus: qHTS assay to identify small molecule agonists of the TGF-beta/Smad signaling pathway (AID 1346859; active = well fitted activation curve with a large enough effect in the signal ratio in the repeat runs, not every such curve was filed as active; the % refers to the signal ratio; also: series mostly up to about 77 µM). The procedure, abridged:
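After overnight seeding, SBE-bla HEK 293T cells are dosed with compounds in DMSO and kept 5 hr at 37 C, 5% CO2. LiveBLAzer-type FRET substrate is then applied for 2 hr at room temperature.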

Assay [6] concerns the target Thyrotropin-releasing hormone receptor (Homo sapiens) (UniProt P34981). The experiment in a line: qHTS assay to identify small molecule antagonists of the thyrotropin-releasing hormone receptor (TRHR) signaling pathway (AID 1346877; active = well fitted inhibition curve with a large enough effect in the repeat runs, not every such curve was filed as active; also: series mostly up to about 51 µM). The gist of the method: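 TRHR-expressing HEK293 cells were seeded, cultured 18 h at 37 °C, then loaded with calcium dye for 2 h. Compounds were pre-incubated 5 min at room temperature before 1 nM TRH (final) was added, and kinetic fluorescence was recorded for 3 min.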

For assay [7] the target is unchanged. The experiment in a line: qHTS assay to identify small molecule agonists of the thyrotropin-releasing hormone receptor (TRHR) signaling pathway (AID 1346891; calls by dose curve; also: series mostly up to about 58 µM). The gist of the method:
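Compounds were tested as agonists at 15 concentrations, in triplicate, on TRHR-Hek293 cells; calcium-sensitive dye fluorescence was recorded for 3 min following addition.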

A short description of assay [8]: Human pregnane X receptor (PXR) small molecule agonists, qHTS cell viability counter screen (AID 1346977). Also: nearly all actives have a fitted effect of over 50% in size. Also: potency is read from the fitted curve at half-maximal effect. The gist of the method:
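Viability counter screen: CellTiter-Fluor signal in PXR-Luc HepG2 cells, 24hr compound exposure, 37C, 5% CO2.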

Assay [9] can be described thus: Caspase-3/7 induction in HepG2 cells by small molecules, qHTS assay (AID 1346978). Also: nearly all actives have a fitted effect of over 15% in size. The procedure, abridged:
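Caspase-3/7 induction was measured by Caspase-Glo 3/7 luminescence (30 min, room temperature) after a 17 hr compound exposure of wild-type HepG2 cells seeded at 2,000 per well and pre-incubated 5 hr.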

A short description of assay [10]: Caspase-3/7 induction in CHO-K1 cells by small molecules, qHTS cell viability counter screen (AID 1346979). Also: nearly all actives have a fitted effect of over 35% in size. Also: potency is read from the fitted curve at half-maximal effect. The procedure, abridged:
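Viability readout by fluorescence (CellTiter-Fluor) on wild-type CHO-K1 cells exposed for 16hr at 37C and 5% CO2 to compounds delivered in DMSO; reagent incubated 1hr before reading.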

Assay [11] can be described thus: Caspase-3/7 induction in CHO-K1 cells by small molecules, qHTS assay (AID 1346980). Also: nearly all actives have a fitted effect of over 15% in size. The procedure, abridged: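 Luminescent Caspase-Glo 3/7 read (30min, room temperature) quantified apoptosis induction. Cells were wild-type CHO-K1, treated with compound for 17hr at 37 C and 5% CO2.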
Assay [12] in a line: Caspase-3/7 induction in HepG2 cells by small molecules, qHTS cell viability counter screen (AID 1346981). Also: series mostly up to about 92 µM; nearly all actives have a fitted effect of over 30% in size. The procedure, abridged: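 Wild-type HepG2 cells (2,000/well) were allowed to settle for 5 hr at 37 C, 5% CO2, then dosed with compounds in DMSO by pin transfer. After 16 hr at 37 C, CellTiter-Fluor was added and fluorescence read 1 hr later.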
In assay [13] the target is Nuclear receptor subfamily 1 group I member 2 (Homo sapiens) (UniProt O75469). Kind of assay: Human pregnane X receptor (PXR) small molecule agonists, qHTS assay (AID 1346982). Also: nearly all actives have a fitted effect of over 35% in size. Also: potency is read from the fitted curve at half-maximal effect. The procedure, abridged:
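PXR-Luc HepG2 cells (CYP3A4 promoter-driven luciferase) were seeded in medium with 5% charcoal-stripped FBS, left 5 hr at 37 C, then exposed to compounds in DMSO for 24 hr. Luminescence was read after ONE-Glo addition.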

For assay [14], the target named is Progesterone receptor (Homo sapiens) (UniProt P06401). The experiment in a line: qHTS assay to identify small molecule agonists of the progesterone receptor (PR) signaling pathway (AID 1346784; calls by dose curve; also: nearly all actives have a fitted effect of over 30% in size). The procedure, abridged: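 Fluorescence from LiveBLAzer B/G FRET substrate cleavage (2 hr, RT) reported PR activation in PR-UAS-bla HEK 293T cells treated 16 hr at 37C/5% CO2 with compounds; medium contained 2% charcoal-stripped FBS.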

A short description of assay [15]: qHTS assay to identify small molecule antagonists of the progesterone receptor (PR) signaling pathway - cell viability counter screen (AID 1346798). Also: series mostly up to about 92 µM; nearly all actives have a fitted effect of over 50% in size. The gist of the method: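 CellTiter-Glo luminescence; PR-UAS-bla HEK293T, 3,000 cells/well; compound + R5020, 16 hr, 37C/5% CO2; 30 min RT before read.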
Assay [16] can be described thus: qHTS assay to identify small molecule agonists of the progesterone receptor (PR) signaling pathway - cell viability counter screen (AID 1346799; calls by dose curve; also: nearly all actives have a fitted effect of over 45% in size). The gist of the method:
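In parallel with the beta-lactamase readout, cytotoxicity toward PR-UAS-bla HEK293T cells was measured by CellTiter-Glo luminescence following 16 hr compound incubation in 2% charcoal-stripped FBS medium.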

Assay [17] addresses Nuclear receptor subfamily 1 group I member 2 (Rattus norvegicus) (UniProt Q9R1A7). Kind of assay: Rat pregnane X receptor (rPXR) activation by small molecules, qHTS assay (AID 1346983). Also: nearly all actives have a fitted effect of over 20% in size. The following applies: rPXR luciferase reporter cells, One-Glo luminescence, 24 h; stronger effect = higher value. The procedure, abridged: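 Luminescent readout (One-Glo luciferase, 30 min room temperature) followed 24 hr compound treatment at 37 C of rPXR cells plated 2,000 per well and preincubated 5hr; qHTS format with compounds delivered in DMSO.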

For assay [18], the target named is Nuclear receptor subfamily 1 group I member 2 (Homo sapiens) (UniProt O75469). The experiment in a line: CYP3A4 induction through human pregnane X receptor (PXR) by small molecules, qHTS assay (AID 1346984). Also: nearly all actives have a fitted effect of over 40% in size. The gist of the method: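 DPX-2 cells (HepG2 co-transfected with PXR and CYP3A4 promoter-luciferase) treated with compounds 24 h at 37C; luciferin-IPA CYP3A4 substrate 3uM final added for 3 h, then One-Glo; luminescence read. qHTS format.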

Assay [19] has the same target. The experiment in a line: Human pregnane X receptor (PXR) activation by small molecules, qHTS assay (AID 1346985). Also: nearly all actives have a fitted effect of over 40% in size. The gist of the method:
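DPX-2 cells (HepG2 co-transfected with a PXR response element and a CYP3A4-promoter luciferase construct) were seeded at 2,000 per well, rested 5 hr at 37C, then exposed to DMSO-dissolved compounds for 24 hr. Activation was read as luciferase luminescence.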

Molecules are shown by their SMILES. Values joined by “and” are separate entries in the source; they are usually repeats but may differ in a detail not shown here. Equal entries are not always repeated. Values without a mark were called inactive. Inconclusive results are not listed. Active and inactive are the calls of the source. Unless noted, calls follow the shape of the dose curve; as a rule, active = well fitted curve in the direction sought with a large enough effect in the repeat runs; inconclusive = weak or mixed curves; inactive = no such curve, though single readings can be large; an effect the other way counts as inactive or inconclusive.
% is scaled to controls: 0 for no effect and ±100 for the full control effect.

Sequence of Nuclear receptor subfamily 1 group I member 2 (Homo sapiens) (O75469 whole entry, looked up): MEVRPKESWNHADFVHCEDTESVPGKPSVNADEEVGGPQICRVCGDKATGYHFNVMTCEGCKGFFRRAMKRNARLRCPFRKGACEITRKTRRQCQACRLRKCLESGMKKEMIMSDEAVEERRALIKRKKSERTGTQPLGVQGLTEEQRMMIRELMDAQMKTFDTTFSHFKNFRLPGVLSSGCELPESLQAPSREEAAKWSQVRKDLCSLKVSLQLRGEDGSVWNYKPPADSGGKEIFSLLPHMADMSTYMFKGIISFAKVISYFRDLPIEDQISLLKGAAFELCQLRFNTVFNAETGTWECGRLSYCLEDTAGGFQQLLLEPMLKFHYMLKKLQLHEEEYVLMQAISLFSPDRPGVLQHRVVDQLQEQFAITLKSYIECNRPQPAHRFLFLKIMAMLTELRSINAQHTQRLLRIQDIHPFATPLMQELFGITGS
Sequence of Progesterone receptor (Homo sapiens) (P06401 whole entry, looked up): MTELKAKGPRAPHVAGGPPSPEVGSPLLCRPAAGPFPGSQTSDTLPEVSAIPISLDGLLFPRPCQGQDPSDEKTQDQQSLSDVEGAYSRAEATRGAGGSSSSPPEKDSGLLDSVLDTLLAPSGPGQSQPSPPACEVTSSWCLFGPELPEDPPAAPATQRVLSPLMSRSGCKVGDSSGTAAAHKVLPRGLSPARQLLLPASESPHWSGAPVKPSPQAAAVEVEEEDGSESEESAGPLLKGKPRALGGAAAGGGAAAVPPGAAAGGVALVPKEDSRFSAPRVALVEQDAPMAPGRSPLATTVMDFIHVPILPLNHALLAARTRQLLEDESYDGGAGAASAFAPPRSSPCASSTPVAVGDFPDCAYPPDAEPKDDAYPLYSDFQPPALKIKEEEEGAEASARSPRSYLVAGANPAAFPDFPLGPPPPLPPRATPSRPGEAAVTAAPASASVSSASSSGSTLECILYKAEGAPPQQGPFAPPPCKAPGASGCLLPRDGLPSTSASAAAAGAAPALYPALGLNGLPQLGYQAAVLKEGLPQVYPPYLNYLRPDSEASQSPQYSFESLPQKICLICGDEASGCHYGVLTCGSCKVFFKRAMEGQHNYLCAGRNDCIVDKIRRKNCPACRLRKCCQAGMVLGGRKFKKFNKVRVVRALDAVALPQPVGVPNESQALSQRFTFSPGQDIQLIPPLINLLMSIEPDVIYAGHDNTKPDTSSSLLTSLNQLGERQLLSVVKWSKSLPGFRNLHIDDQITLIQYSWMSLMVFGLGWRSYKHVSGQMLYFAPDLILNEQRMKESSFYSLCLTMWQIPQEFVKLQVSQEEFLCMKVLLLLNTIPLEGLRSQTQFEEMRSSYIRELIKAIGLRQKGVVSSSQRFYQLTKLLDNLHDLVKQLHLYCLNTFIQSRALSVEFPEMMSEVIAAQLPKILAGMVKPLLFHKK
Sequence of Thyrotropin-releasing hormone receptor (Homo sapiens) (P34981 whole entry, looked up): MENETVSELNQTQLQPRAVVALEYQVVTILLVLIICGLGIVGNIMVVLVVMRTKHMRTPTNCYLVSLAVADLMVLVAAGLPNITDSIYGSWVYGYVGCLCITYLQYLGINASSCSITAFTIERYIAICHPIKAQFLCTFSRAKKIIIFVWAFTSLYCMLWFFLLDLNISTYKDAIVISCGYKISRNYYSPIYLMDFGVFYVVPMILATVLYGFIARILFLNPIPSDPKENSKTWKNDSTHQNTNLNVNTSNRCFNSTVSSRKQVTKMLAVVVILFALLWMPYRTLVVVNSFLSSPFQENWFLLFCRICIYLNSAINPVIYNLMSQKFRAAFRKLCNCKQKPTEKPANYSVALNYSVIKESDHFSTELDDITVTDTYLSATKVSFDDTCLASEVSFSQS
Sequence of Nuclear receptor subfamily 1 group I member 2 (Rattus norvegicus) (Q9R1A7 whole entry, looked up): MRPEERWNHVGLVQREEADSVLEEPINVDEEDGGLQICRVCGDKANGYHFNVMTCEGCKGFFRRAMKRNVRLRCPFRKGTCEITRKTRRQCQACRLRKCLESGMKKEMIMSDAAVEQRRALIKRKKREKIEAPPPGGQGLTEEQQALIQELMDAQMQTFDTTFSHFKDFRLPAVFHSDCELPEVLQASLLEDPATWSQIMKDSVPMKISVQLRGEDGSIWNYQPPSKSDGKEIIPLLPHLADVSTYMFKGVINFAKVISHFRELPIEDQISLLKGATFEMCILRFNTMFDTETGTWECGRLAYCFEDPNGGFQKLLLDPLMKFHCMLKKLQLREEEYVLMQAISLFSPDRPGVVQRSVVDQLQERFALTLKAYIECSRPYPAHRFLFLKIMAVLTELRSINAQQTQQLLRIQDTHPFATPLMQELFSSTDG

As to `O=c1cc(-c2ccccc2)oc2ccccc12`, the Potency entry in assay [1], in assay [3], in assay [8], in assay [9] and in assay [12] was “inactive” each time. In addition, the Potency is 61.1 µM (active) in assay [2]; 68.2 µM (active) in assay [10]; 54.5 µM (active) and 24.2 µM (active) in assay [13]. Further, the call in assay [4], in assay [5], in assay [6], in assay [7] and in assay [11] was inactive.

For `COc1ccc(CCN(C)CCCC(C#N)(c2cc(OC)c(OC)c(OC)c2)C(C)C)cc1OC` (configuration not stated), the Potency result in [14], in [2], in [15], in [16], in [3] and in assay [9] was “inactive” throughout. In addition, the Potency entry in [10] was “inactive”. Besides, the call in assay [4], in assay [5], in assay [6], in [7] and in [11] was inactive. Besides, the values for the Potency in [8] and in assay [13] were 26.6 µM (active) and 4.73 µM (active), respectively.

With `CC(C(=O)O)c1ccc(CC2CCCC2=O)cc1` (configuration not stated), the Potency entry in assay [1], in assay [2], in [15], in assay [16], in assay [3] and in assay [9] was “inactive” each time. In addition, the Potency result in assay [10], in [12] and in assay [13] was “inactive” each time. Further, the compound was classed as inactive in assay [4], in assay [5], in assay [6], in [7] and in assay [11].

As to `N#Cc1ccc(C2CCCc3cncn32)cc1` (configuration not stated), the Potency result in assay [1], in assay [14], in [2], in assay [15], in [16] and in [3] was “inactive” in each case. The Potency result in assay [9], in assay [10] and in assay [13] was “inactive” in each case. Further, the outcome in assay [4], in assay [5], in [6], in [7] and in [11] was inactive.

As for `CCOC(=O)CCC(C)=O`, the Potency result in assay [1], in assay [15], in [16], in [3], in assay [9] and in assay [10] was “inactive” in each case. Besides, the Potency result in [12] and in [13] was “inactive” each time. In addition, the compound was called inactive in assay [4], in assay [5] and in assay [11].

With `CN(C(=O)c1c(O)c2ccccc2n(C)c1=O)c1ccccc1`, the Potency result in [14], in [2], in assay [15], in [3], in [8] and in assay [9] was “inactive” throughout. Moreover, the Potency result in assay [10] and in assay [12] was “inactive” throughout. Further, the compound was classed as inactive in [4], in [5] and in assay [11]. In addition, in assay [17], the max activation was -3.59%.

With `NS(=O)(=O)c1cc2c(cc1Cl)NC(C1CC3C=CC1C3)NS2(=O)=O` (configuration not stated), the Potency result in assay [2], in assay [15], in assay [16], in [3], in assay [8] and in assay [10] was “inactive” in each case. Moreover, the Potency result in assay [12] and in assay [13] was “inactive” throughout. Also, the compound was called inactive in assay [4], in assay [5], in [6], in [7] and in assay [11].

With `NC(CSCC(=O)O)C(=O)O` (configuration not stated), the Potency entry in assay [2], in [15], in [16], in [3], in assay [9] and in assay [10] was “inactive” throughout. Further, the Potency entry in assay [12], in assay [13], in assay [18] and in assay [19] was “inactive” in each case. Besides, the call in [4], in assay [5], in assay [6], in [7] and in assay [11] was inactive. The max activation in assay [17] is -3.73%.
